Source: the supplement of paper PMC11732987, “Enantioselective OTUD7B fragment discovery through chemoproteomics screening and high-throughput optimisation” (Communications Chemistry, 2025)
Values without a mark were called inactive.

Assays:
Experiment in all cases: log2 ratio of Biotin-Ahx-Ub-VS probe labelling (fragment/DMSO); higher = less target engagement (more negative = stronger competition), active = hit call of the paper (q ≤ 0.05, log2 ratio ≤ -1)
Conditions in all cases: compound concentration: 200 uM; treatment time: 3 h
[1] = target: T1, OTUD6B (UniProt Q8N6M0)
T1 sequence (whole entry): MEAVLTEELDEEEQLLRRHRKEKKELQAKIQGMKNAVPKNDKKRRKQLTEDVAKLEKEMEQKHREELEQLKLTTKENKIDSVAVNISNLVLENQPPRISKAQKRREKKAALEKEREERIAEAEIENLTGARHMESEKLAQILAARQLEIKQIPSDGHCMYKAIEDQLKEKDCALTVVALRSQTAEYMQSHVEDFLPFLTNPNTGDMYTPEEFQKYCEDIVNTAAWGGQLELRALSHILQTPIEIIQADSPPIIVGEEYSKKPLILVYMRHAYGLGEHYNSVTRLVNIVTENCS
How it was run: (§1)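 Labelling with Biotin-Ahx-Ub-VS (0.5 µM final, 1 h) followed a 3 h triplicate treatment of HEK293T lysate (495 µg per sample, Tris/CHAPS/IGEPAL buffer with protease inhibitors) with fragment at 200 µM or vehicle. Labelled DUBs were NeutrAvidin-enriched, digested with LysC and trypsin, and run by diaPASEF LC-MS/MS. The values, average log2 fragment/vehicle ratios by unpaired t-test, come from global-median-normalised Spectronaut label-free quantities. Proteins with ≥2 unique peptides were used.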

[2] = target: T2, OTUD7B (UniProt Q6GQQ9)
T2 sequence (whole entry): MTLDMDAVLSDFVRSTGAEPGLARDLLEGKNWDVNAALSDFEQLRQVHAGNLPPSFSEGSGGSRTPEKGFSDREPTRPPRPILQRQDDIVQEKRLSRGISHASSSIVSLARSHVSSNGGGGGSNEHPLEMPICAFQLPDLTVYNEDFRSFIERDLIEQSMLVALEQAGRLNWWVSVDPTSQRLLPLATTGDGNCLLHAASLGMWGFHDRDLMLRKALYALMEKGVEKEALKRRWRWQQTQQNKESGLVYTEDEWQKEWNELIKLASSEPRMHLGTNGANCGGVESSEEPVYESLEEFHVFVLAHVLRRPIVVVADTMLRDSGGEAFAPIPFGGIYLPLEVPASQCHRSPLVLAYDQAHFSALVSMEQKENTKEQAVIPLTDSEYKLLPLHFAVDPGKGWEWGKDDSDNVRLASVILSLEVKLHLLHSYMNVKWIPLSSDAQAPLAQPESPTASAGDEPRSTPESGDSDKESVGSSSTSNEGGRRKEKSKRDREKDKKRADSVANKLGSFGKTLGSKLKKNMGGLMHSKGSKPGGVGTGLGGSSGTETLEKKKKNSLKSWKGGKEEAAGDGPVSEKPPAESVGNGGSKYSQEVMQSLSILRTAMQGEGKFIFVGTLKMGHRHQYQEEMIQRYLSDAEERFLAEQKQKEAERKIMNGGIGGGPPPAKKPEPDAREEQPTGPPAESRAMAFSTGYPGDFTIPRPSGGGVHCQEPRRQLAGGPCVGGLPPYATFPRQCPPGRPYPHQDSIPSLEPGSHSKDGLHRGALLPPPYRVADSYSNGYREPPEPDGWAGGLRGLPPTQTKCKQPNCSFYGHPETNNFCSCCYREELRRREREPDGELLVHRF
How it was run: as §1

[3] = target: PRPF8 (UniProt Q6P2Q9)
How it was run: as §1

[4] = target: T3, PSMD7 (UniProt P51665)
T3 sequence (whole entry): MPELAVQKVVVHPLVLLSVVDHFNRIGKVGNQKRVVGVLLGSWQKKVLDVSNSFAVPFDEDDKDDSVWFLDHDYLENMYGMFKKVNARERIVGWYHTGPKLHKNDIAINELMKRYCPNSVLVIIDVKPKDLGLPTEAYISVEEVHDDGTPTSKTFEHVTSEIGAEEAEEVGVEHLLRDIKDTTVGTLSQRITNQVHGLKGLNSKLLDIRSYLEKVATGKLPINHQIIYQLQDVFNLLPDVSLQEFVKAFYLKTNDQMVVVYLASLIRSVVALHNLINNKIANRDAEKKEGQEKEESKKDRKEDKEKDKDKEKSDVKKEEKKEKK
How it was run: as §1

[5] = target: UCHL1 (UniProt P09936)
How it was run: as §1

[6] = target: T4, UCHL3 (UniProt P15374)
T4 sequence (whole entry): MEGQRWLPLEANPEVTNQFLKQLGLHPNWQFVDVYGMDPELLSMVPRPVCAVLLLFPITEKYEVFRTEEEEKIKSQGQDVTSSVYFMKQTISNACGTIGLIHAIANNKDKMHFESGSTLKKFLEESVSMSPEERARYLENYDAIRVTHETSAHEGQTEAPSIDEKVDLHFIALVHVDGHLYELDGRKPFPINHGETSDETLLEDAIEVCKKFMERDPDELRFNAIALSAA
How it was run: as §1

[7] = target: T5, UCHL5 (UniProt Q9Y5K5)
T5 sequence (whole entry): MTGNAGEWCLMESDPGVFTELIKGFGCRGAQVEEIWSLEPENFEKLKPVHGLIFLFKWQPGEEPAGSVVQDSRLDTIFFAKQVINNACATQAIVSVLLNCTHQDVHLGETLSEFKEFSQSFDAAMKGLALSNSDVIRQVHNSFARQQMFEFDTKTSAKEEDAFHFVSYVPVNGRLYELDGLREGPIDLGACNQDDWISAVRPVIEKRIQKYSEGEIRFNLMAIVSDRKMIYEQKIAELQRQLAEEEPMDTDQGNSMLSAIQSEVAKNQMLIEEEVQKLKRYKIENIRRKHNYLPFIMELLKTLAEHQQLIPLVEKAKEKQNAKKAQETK
How it was run: as §1

[8] = target: USP10 (UniProt Q14694)
How it was run: as §1

[9] = target: T6, USP15 (UniProt Q9Y4E8)
T6 sequence (whole entry): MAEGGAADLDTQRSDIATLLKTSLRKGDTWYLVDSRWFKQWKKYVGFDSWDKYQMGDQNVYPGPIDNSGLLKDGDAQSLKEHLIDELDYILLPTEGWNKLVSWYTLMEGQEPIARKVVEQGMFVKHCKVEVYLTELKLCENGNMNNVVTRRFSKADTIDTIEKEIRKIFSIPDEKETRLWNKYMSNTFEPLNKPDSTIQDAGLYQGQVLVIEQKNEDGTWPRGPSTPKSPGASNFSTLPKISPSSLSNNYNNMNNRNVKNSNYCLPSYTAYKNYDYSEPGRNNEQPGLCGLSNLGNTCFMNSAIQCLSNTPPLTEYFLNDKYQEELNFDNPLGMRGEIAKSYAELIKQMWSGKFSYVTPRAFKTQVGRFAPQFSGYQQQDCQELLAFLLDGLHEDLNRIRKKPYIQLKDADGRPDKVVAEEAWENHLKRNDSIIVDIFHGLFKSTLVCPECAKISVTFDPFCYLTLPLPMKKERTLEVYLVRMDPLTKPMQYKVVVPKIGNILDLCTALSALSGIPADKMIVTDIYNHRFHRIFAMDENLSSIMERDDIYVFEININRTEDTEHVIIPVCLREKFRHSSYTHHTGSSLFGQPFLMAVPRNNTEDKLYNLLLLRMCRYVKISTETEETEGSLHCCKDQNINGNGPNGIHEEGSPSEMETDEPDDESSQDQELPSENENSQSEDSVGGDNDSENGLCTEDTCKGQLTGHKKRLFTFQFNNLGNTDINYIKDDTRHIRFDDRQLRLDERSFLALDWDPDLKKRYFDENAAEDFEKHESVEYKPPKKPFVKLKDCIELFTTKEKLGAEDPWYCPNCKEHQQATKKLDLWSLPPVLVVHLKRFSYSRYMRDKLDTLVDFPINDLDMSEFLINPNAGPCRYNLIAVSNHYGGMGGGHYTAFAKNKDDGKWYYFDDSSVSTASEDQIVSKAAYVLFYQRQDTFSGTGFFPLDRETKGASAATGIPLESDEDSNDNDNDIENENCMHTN
How it was run: as §1

USP10, sequence (Q14694 whole entry): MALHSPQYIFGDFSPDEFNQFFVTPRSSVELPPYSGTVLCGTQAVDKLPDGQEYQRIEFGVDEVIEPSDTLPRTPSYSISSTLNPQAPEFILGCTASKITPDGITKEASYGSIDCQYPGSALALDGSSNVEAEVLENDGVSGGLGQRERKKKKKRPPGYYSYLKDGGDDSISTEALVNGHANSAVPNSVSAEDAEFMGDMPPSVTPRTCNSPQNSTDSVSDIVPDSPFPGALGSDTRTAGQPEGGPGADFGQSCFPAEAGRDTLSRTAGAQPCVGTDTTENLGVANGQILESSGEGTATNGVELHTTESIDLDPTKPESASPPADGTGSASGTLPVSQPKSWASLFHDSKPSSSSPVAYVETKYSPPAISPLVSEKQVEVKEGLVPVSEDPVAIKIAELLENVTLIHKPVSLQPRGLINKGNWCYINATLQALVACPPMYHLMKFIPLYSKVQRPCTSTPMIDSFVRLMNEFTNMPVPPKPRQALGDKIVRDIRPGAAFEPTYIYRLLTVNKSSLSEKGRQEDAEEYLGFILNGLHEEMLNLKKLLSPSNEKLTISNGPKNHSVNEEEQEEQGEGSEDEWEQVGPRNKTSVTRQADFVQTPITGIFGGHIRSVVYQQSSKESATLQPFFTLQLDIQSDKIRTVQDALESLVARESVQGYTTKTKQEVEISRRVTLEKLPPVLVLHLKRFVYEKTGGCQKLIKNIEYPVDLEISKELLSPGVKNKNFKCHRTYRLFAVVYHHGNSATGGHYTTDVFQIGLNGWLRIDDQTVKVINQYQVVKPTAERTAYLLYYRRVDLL
UCHL1, sequence (P09936 whole entry, looked up): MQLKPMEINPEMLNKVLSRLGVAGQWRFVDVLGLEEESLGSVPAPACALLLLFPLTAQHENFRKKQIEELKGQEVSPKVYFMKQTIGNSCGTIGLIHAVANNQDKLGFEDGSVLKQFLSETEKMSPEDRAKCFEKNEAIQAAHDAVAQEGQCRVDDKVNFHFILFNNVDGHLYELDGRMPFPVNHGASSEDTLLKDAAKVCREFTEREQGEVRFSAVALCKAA

Cc1ccccc1CN(C)C(=O)CCl
log2 ratio of Biotin-Ahx-Ub-VS probe labelling [1]: -0.788 | log2 ratio of Biotin-Ahx-Ub-VS probe labelling [2]: -0.98 | log2 ratio of Biotin-Ahx-Ub-VS probe labelling [3]: -0.0478 | log2 ratio of Biotin-Ahx-Ub-VS probe labelling [4]: -0.18 | log2 ratio of Biotin-Ahx-Ub-VS probe labelling [5]: -1.98 (active) | log2 ratio of Biotin-Ahx-Ub-VS probe labelling [6]: -0.483 | log2 ratio of Biotin-Ahx-Ub-VS probe labelling [7]: -1.01 (active) | log2 ratio of Biotin-Ahx-Ub-VS probe labelling [8]: -0.154 | log2 ratio of Biotin-Ahx-Ub-VS probe labelling [9]: -0.803
